Where a name gives a salt, the structure may show the parent alone.
Test system: HeLa
Assay: nuclear count per well, robust Z-score vs DMSO; higher = more cells (less toxicity)
Conditions: 10 µM; 6 h
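Also: Hoechst-stained nuclei counted by automated confocal imaging of four fields per well in 384-well plates, with the robust Z-score based on the per-plate DMSO median and robust SD.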

Row | SMILES | nuclear count per well
1 | Cc1ccsc1C(=CCCN1CCC[C@@H](C(=O)O)C1)c1sccc1C | 1.09
2 | CO[C@H]1/C=C/O[C@@]2(C)Oc3c(C)c(O)c4c(O)c(c(/C=N/N5CCN(C)CC5)c(O)c4c3C2=O)NC(=O)/C(C)=C\C=C\[C@H](C)[C@H](O)[C@@H](C)[C@@H](O)[C@@H](C)[C@H](OC(C)=O)[C@@H]1C [Rifampicin] | 0.709
3 | CC(C)c1nc(CN(C)C(=O)N[C@H](C(=O)N[C@@H](Cc2ccccc2)C[C@H](O)[C@H](Cc2ccccc2)NC(=O)OCc2cncs2)C(C)C)cs1 [Ritonavir] | 0.114
4 | C[C@]12CCC(=O)C=C1CC[C@@H]1[C@@H]2[C@@H](O)C[C@@]2(C)[C@H]1CC[C@]2(O)C(=O)CO [Hydrocortisone] | -0.344
5 | OCCn1cc(-c2cnc3nnn(Cc4ccc5ncccc5c4)c3n2)cn1 | -0.692
6 | Nc1ncnc2c1ncn2[C@@H]1O[C@H](CO)[C@@H](O)[C@H]1O [Adenosine] | 0.725
7 | Cc1ccc(-c2cc(C(F)(F)F)nn2-c2ccc(S(N)(=O)=O)cc2)cc1 [Celecoxib] | -0.432
8 | CC(=O)c1ccc(S(=O)(=O)NC(=O)NC2CCCCC2)cc1 [Acetohexamide] | 0.532
9 | CCCCCCCC/C=C\CCCCCCCC(=O)OCC(CO)OC(=O)CCCCCCC/C=C\CCCCCCCC (centres undefined) [1,2-Dioleoyl-glycerol (18:1)] | -0.53
10 | NNCCc1ccccc1 [Phenelzine Sulfate] | 0.336
11 | CC(C)Cn1cnc2c(N)nc3ccccc3c21 [Imiquimod] | 0.336
12 | COC(=O)[C@H](c1ccccc1Cl)N1CCc2sccc2C1 | 0.376
13 | COc1cc2nc(N3CCN(C(=O)C4CCCO4)CC3)nc(N)c2cc1OC (centres undefined) | 0.393
14 | CC(=O)CC(c1ccc([N+](=O)[O-])cc1)c1c(O)c2ccccc2oc1=O (centres undefined) [Acenocoumarol] | -0.255
15 | CCCCC1C(=O)N(c2ccccc2)N(c2ccccc2)C1=O [Phenylbutazone] | 0.422
16 | CCCSc1ccc2[nH]c(NC(=O)OC)nc2c1 [Albendazole] | -0.246
17 | CO[C@H]1C[C@@H]2CC[C@@H](C)[C@@](O)(O2)C(=O)C(=O)N2CCCC[C@H]2C(=O)O[C@H]([C@H](C)C[C@@H]2CC[C@@H](O)[C@H](OC)C2)CC(=O)[C@H](C)/C=C(\C)[C@@H](O)[C@@H](OC)C(=O)[C@H](C)C[C@H](C)/C=C/C=C/C=C/1C [Rapamycin] | 1.56
18 | C[C@@H](O)[C@H]1C(=O)N2C(C(=O)O)=C(S[C@@H]3CN[C@H](C(=O)N(C)C)C3)[C@H](C)[C@H]12 [Meropenem] | -0.165
19 | CC[C@]1(O)C[C@@H]2CN(CCc3c([nH]c4ccccc34)[C@@](C(=O)OC)(c3cc4c(cc3OC)N(C)[C@H]3[C@@](O)(C(=O)OC)[C@H](OC(C)=O)[C@]5(CC)C=CCN6CC[C@]43[C@@H]65)C2)C1 [Vinblastine Sulfate] | -3.09
20 | CCCCN1CCCCC1C(=O)Nc1c(C)cccc1C (centres undefined) | -0.695

Row | SMILES | nuclear count per well
21 | CN[C@H]1CC[C@@H](c2ccc(Cl)c(Cl)c2)c2ccccc21 | 0.399
22 | CCCCC[C@H](O)/C=C/[C@H]1C=CC(=O)[C@@H]1CCCCCCC(=O)O [Prostaglandin A1] | -0.218
23 | O=c1n(CCCN2CCN(c3cccc(Cl)c3)CC2)nc2ccccn12 | 1
24 | CO/N=C(\C(=O)N[C@@H]1C(=O)N2C(C(=O)O)=C(COC(N)=O)CS[C@H]12)c1ccco1 | 0.832
25 | CC1=C(CC(=O)O)c2cc(F)ccc2/C1=C\c1ccc([S+](C)[O-])cc1 (centres undefined) [Sulindac] | -0.07
26 | CCCCC[C@H](O)/C=C/C1=C(CCCCCCC(=O)O)C(=O)CC1 [Prostaglandin B1] | 1.38
27 | C[C@]12CCC3=C4CCC(=O)C=C4CC[C@H]3[C@@H]1CC[C@@]2(O)CC#N [Dienogest] | 1.14
28 | N#CC(=Cc1cc(Cl)cc(Cl)c1)c1cccnc1 | -0.32
29 | OC(CCN1CCCCC1)(c1ccccc1)C1CCCCC1 (centres undefined) | -0.452
30 | O=c1oc(Cl)c(Cl)c2ccccc12 [3,4-dichloroisocoumarin] | 0.105
31 | CN(C)CCCN1c2ccccc2CCc2ccc(Cl)cc21 | 0.587
32 | CCCC1O[C@@H]2C[C@H]3[C@@H]4CCC5=CC(=O)C=C[C@]5(C)[C@H]4[C@@H](O)C[C@]3(C)[C@]2(C(=O)CO)O1 (some centres undefined) [Budesonide] | 1.67
33 | COc1ccc2cccc(CCNC(C)=O)c2c1 [Agomelatine] | -0.949
34 | CCOC(=O)[C@H](CCc1ccccc1)N[C@@H](C)C(=O)N1[C@H](C(=O)O)C[C@H]2CCCC[C@@H]21 [Trandolapril] | -0.645
35 | O=c1ccc2ccccc2o1 [Coumarin] | -1.2
36 | CCCN(CCC)CCc1cccc2c1CC(=O)N2 | 0.888
37 | C[C@](N)(Cc1ccc(O)c(O)c1)C(=O)O [Methyldopa] | 0.704
38 | CCC(=O)O[C@]1(C(=O)CCl)[C@@H](C)C[C@H]2[C@@H]3C[C@H](F)C4=CC(=O)C=C[C@]4(C)[C@@]3(F)[C@@H](O)C[C@@]21C [Halobetasol Propionate] | 0.573
39 | CN1CCC[C@@H]1CCO[C@](C)(c1ccccc1)c1ccc(Cl)cc1 [Clemastine Fumarate] | -0.849
